VACV mCherry inh: inhibitors of vaccinia virus infection (mCherry reporter signal). AID 720579. Potency, µM (series often up to 36.5 µM), for inactives: at the top dose activity change, negative = inhibition, hits mostly inhibitors. Vaccinia virus mCherry reporter infection, fluorescence. 0.63% of 310,000 active; calls by dose curve; tested in A549 cells; also: potency is read from the fitted curve at half-maximal effect; nearly all actives have a fitted effect of over 35% in size
Vaccinia Venus: inhibitors of vaccinia virus (Venus reporter); Potency, µM (top dose mostly 36.5 µM), for the others: at the highest dose activity change, negative = inhibition, most hits filed as inhibitors; AID 720580; Vaccinia virus Venus reporter expression, fluorescence; 0.46% of 330,000 active; calls by dose curve; tested in A549 cells; also: potency is read from the fitted curve at half-maximal effect; nearly all actives have a fitted effect of over 30% in size
FMDV antiviral: blocks foot and mouth disease virus. FMDV antiviral cell-based qHTS. Potency, µM (doses to about 57.9 µM), inactives show at the highest dose activity change, negative = inhibition, usual class: inhibitors. 1.2% of 410,000 active; calls by dose curve; tested in HEK293T cells; also: read-out not given here; potency is read from the fitted curve at half-maximal effect; nearly all actives have a fitted effect of over 45% in size
HCV inhibitor: blocks hepatitis C virus; Huh7.5.1 HCVcc-Cre infection, luciferase reporter, 44 h; Potency, µM (doses to about 41.8 µM), inactives show top-dose activity change, negative = inhibition, usual class: inhibitors; 3.4% of 340,000 active; AID 651820; active = well fitted inhibition curve with a large enough effect; inconclusive = small, poorly fitted or top-dose-only effect, or another doubt; inactive = no such curve, though single readings can be large or run the other way; also: potency is read from the fitted curve at half-maximal effect
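HCVcc-Cre virus at an moi near 0.5 was added right after compound to cells cultured 4 h from seeding (1,000 cells/well). Luciferase activity was determined 44 h later, 15 min after substrate addition at RT.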
HCMV inh: blocks human cytomegalovirus replication; activity change, negative = inhibition, % at 57.5 µM; 4.5% of 410,000 active; HFF cells, HCMV-luciferase reporter, 72 h; active compounds read low; in the data active = activity change below about -60%; inconclusive = no clear call, values can overlap the other calls; inactive = above about -39%
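Two-dose cell screen: HFF monolayers treated with compounds and infected with luciferase-expressing HCMV at 1 PFU/cell, 72 h at 37C, then lysed for luciferase measurement.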
Numbers without * were called inactive; i = inactive; ? = inconclusive; . = not tested or not shown. Rows were chosen to be rich in hits. Some 7.3% of all compounds tested hit in one or more screens of this group. % is scaled to controls: 0 for no effect and ±100 for the full control effect.

SMILES	VACV mCherry inh	Vaccinia Venus	FMDV antiviral	HCV inhibitor	HCMV inh
CC(=O)Nc1cccc(C(=O)/C=C/c2ccc(F)cc2)c1	-22.2%	-25.4%	?	?	-98.6*
Cc1cc(N/N=C/c2ccc(Cl)cc2Cl)nc(NCc2ccccc2)n1	-25.4%	?	0.0%	?	-24.9
N[C@H](C(=O)O)c1ccc(C(=O)O)cc1	-2.0%	0.0%	6.0%	.	.
CCOC(=O)C1(CCOc2ccccc2)CCN(Cc2ccc(OC)cc2)CC1	.	.	?	12.6µM*	-31.6
COc1ccc(C(=O)c2oc3ccccc3c2NC(=O)COc2ccccc2)cc1	?	?	0.0%	.	-25.6
O=C(Nc1ccc2oc(-c3ccccc3Cl)nc2c1)c1cncc(Br)c1	.	.	61.3%	17.8µM*	-18.1
C[C@H](OC(=O)NCc1ccc(C(F)(F)F)cc1)[C@@H]1O[C@@]2(C)CCC[C@@H]1O2	-9.7%	-11.0%	-14.8%	13.0%	23.0
Cc1ccc(-n2nnnc2-c2cnc3ccc(Cl)cc3c2-c2ccccc2)cc1	.	.	-1.1%	10µM*	?
O=C(CN1C(=O)CC(c2ccco2)Sc2ccccc21)Nc1ccc(OC(F)(F)F)cc1 (configuration not stated)	5.9%	8.3%	-7.6%	.	11.1
COc1cc(OC)cc(-c2oc(=O)c3cc(OC)c(OC)cc3c2C#CCCO)c1	i	-14.4%	4.6%	?	4.5
Cc1cc(NCc2ccccn2)nc2ccccc12	-1.4%	-9.6%	.	-10.0%	-6.5
CCn1c(CN2CCCCC2)nc2cc(NC(=O)COc3ccccc3C(C)(C)C)ccc21	-12.1%	-24.2%	0.0%	.	4.3
O=C(NC1CCS(=O)(=O)C1)c1ccc(-c2ccc(Br)cc2)o1 (configuration not stated)	-11.3%	-22.1%	.	11.2µM*	-13.2
O=C(NCc1ccccc1)C1=C[C@H](c2csc3ccccc23)C[C@H](OCCCCO)O1	-24.4%	?	-5.7%	-39.9%	-95.3*
CC(=O)Oc1ccc2c(c1)CCC1C2CC[C@]2(C)C(=O)CCC12 (some centres not stated)	-1.5%	-1.8%	14.3%	.	.
CCOc1ccc(N(Cc2ccccc2)C(=O)c2nc(SC)ncc2Cl)cc1	-17.6%	-12.3%	?	.	-25.9
COc1ccc(C(NC(=O)C2CCN(CCCOc3ccccc3)CC2)c2cccs2)cc1 (configuration not stated)	i	-10.4%	-17.9%	.	-102.6*
O=C(Cc1ccc(F)cc1)Nc1ccc2[nH]ncc2c1	-0.9%	-14.7%	0.0%	-1.6%	85.0
Cc1ccc(C)c(Cn2c(SCC(=O)NCc3ccccc3)nc3ccccc32)c1	-21.8%	-2.7%	-28.0%	.	-20.1
CC(C)(C)C1CCC(OCC(O)CN2CCN(c3ccccn3)CC2)CC1 (configuration not stated)	-20.4%	-23.3%	?	-22.4%	-69.2*
O=[N+]([O-])c1cccnc1S(=O)(=O)c1ccccc1	-20.4%	-6.3%	22.4µM*	?	-99.4*
Cc1sc2ncnc(NC3CCN(Cc4ccccc4)CC3)c2c1C	?	?	?	1µM*	-80.7*
Cc1ccc(NN2C(=O)C=C(c3ccccc3)C2=O)cc1	-2.4%	-17.4%	20µM*	-5.6%	5.2
O=C(N/N=C/c1ccsc1)c1ccc2ccccc2n1	-3.7%	-14.1%	50.7%	-1.5%	-67.3*
Cc1cccnc1NC(=O)c1ccc([N+](=O)[O-])o1	-25.8%	-10.4%	-1.8%	5.0%	-76.0*
SMILES	VACV mCherry inh	Vaccinia Venus	FMDV antiviral	HCV inhibitor	HCMV inh
CC1CCN(C(=O)Cn2cc(SCc3cccc(F)c3)c3ccccc32)CC1	-8.6%	-11.7%	-14.5%	.	-9.5
O=C(C[n+]1ccccc1Br)c1ccc(Cl)cc1	-2.2%	-20.7%	.	.	.
O=[N+]([O-])c1ccc(Nc2nc(NC3CCCCC3)nc(N3CCCC3)n2)cc1	-6.0%	-13.1%	-2.7%	?	-73.3*
COc1ccc(NC(=O)c2c(N)no[n+]2[O-])cc1	-28.1%	-27.5%	44.3%	-13.0%	?
CC1O[C@@H](O[C@@H]2C(O)C[C@H](O[C@@H]3C(O)C[C@@H](OC4CC[C@@]5(C)C6CC(O)[C@@]7(C)C(C8=CC(=O)OC8)CC[C@@]7(O)C6CC[C@@H]5C4)OC3C)OC2C)CC(O)[C@H]1O (some centres not stated)	1µM*	1µM*	?	.	.
CCN(CC)S(=O)(=O)c1ccc(N2CCN(c3ccccc3O)CC2)nc1	?	-9.2%	23.0%	11.2µM*	-39.9
CC(C)c1ccc(N2C(=O)CSC23C(=O)N2CCCc4cccc3c42)cc1 (configuration not stated)	.	.	-0.4%	-6.5%	-110.6*
Oc1c(N=NC(=S)Nc2ccccc2F)c2ccccc2n1Cc1ccc(Cl)cc1	.	.	-13.2%	?	71.9
C=C1C=C(C(F)F)n2ncc(C(=O)Nc3ccc(Br)cc3C(F)(F)F)c2N1	-13.6%	-11.9%	.	.	.
Cc1cc(Br)cn2c(Cc3ccccc3C(F)(F)F)c(-c3ccc(F)cc3)nc12	.	.	.	.	17.1
Nc1ccn(C2OC(COP(=O)(O)O)C(O)C2O)c(=O)n1 (configuration not stated)	31.6µM*	?	-16.8%	?	-96.9*
Fc1ccc(-c2ccc3c(c2)C2CC3CCN2Cc2ccc3c(c2)OCO3)cc1 (configuration not stated)	i	-12.0%	0.0%	-36.1%	-19.9
CN1CC(c2ccc(Cl)c(Cl)c2)[C@@]2(COc3ccccc3C2=O)[C@@]12C(=O)Nc1ccccc12 (some centres not stated)	.	.	9.9%	11.2µM*	-8.9
CCc1c(C)sc2nc(C(C)C)nc(SCC(=O)N3CCc4ccccc4C3)c12	28.8%	29.2%	.	?	-90.3*
Cn1c(=O)n(C)c2cc(NC(=O)CCl)ccc21	.	.	?	?	-104.0*
CCN(CC)C(=O)[C@H]1CC(CC(=O)NCc2cccc(C(F)(F)F)c2)C(=O)N2CCc3c([nH]c4ccccc34)[C@]12C (some centres not stated)	-13.0%	-22.1%	0.0%	12.6µM*	-25.2
CN(C(=O)c1ccc(NC(=O)Cc2ccccc2)cc1)c1ccccc1	-2.2%	-18.4%	31.5%	.	67.4
CCC(=NNC(=O)c1ccc2c(c1)nc(C)n2CC)c1cc(F)ccc1O	10µM*	?	-18.3%	?	?
COc1ccc(Cl)cc1C(=O)NCc1nc(-c2cccc(C)c2)no1	i	-9.5%	-11.6%	.	-27.4
O=C(OCc1cnc(Cl)s1)c1ccccc1Cl	.	-5.0%	4.5%	14.5%	75.3
CC(=O)OCCC(NS(=O)(=O)OCC(Cl)(Cl)Cl)c1ccccc1 (configuration not stated)	-9.0%	-18.4%	-10.4%	-9.0%	20.2
NCC(=O)c1cccc([N+](=O)[O-])c1	-17.0%	3.0%	.	.	.
O=C(NCCc1ccc(F)cc1)C(=O)NCC(c1ccc2c(c1)OCO2)N1CCOCC1 (configuration not stated)	-20.4%	-20.5%	-18.0%	.	-1.2
